Measurements published in ChEMBL document CHEMBL3433997, “St. Jude Leishmania screening dataset” (2016).

Assays:
Assay type in all cases: functional
[1] = biological target: Solute carrier family 2, facilitated glucose transporter member 1 (Homo sapiens) (UniProt P11166); assay: ST_JUDE_LEISH: Cytotoxicity at 2uM final concentration against transgenic Leishmania Mexicana promastigotes LmGLUT1 that are glucose transport deficient and complemented with the human glucose transporter GLUT1. Activity is measured by DNA content using SYBR green in vitro
Solute carrier family 2, facilitated glucose transporter member 1 (Homo sapiens), sequence (P11166 whole entry): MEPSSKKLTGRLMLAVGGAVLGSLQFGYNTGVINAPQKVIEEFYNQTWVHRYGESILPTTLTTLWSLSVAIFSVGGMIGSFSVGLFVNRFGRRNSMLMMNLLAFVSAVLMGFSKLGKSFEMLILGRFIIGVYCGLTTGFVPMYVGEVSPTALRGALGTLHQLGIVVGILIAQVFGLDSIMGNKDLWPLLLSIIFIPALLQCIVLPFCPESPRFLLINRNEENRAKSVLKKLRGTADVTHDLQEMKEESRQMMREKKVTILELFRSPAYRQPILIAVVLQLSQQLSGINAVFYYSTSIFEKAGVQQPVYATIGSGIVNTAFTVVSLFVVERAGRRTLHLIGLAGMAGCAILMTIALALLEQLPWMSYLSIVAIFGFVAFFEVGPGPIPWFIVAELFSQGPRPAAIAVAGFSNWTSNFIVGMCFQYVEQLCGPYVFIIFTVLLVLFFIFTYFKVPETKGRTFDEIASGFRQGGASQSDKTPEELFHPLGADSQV

[2] = biological target: Hexose transporter 1 (Plasmodium falciparum) (UniProt O97467); assay: ST_JUDE_LEISH: Cytotoxicity at 2uM final concentration against transgenic Leishmania Mexicana promastigotes LmPfHT that are glucose transport deficient and complemented with the Plasmodium falciparum hexose transporter. Activity is measured by DNA content using SYBR green in vitro
[3] = biological target: Glucose transporter (Leishmania mexicana) (UniProt O61059); assay: ST_JUDE_LEISH: Cytotoxicity at 2uM final concentration against transgenic Leishmania Mexicana promastigotes LmGT2 that are glucose transport deficient and complemented with the L. Mexicana glucose transporter 2. Activity is measured by DNA content using SYBR green in vitro

Row | Structure (SMILES) | inhibition [1] [%] | inhibition [2] [%] | inhibition [3] [%]
1 | O=C(/C=C/c1ccccc1F)NC1CCC(CCN2CCc3ccc(-c4cccnc4)cc3CC2)CC1 (stereo not drawn) | 15.8 | 15.8 | 20.1
2 | CCOC(=O)c1c(C)noc1Nc1cccc(C)c1C | -3.16 | -1.56 | -4.02
3 | c1ccc2[nH]c(-c3ccc(-c4ccc(CNCCc5ccncc5)cc4)s3)nc2c1 | 8.39 | 5.02 | 2.3
4 | CCCC(C(=O)OCCNC)(c1ccccc1)c1ccccc1 | 1.4 | 0.51 | 0.81
5 | CC(=O)c1ccc(NC(=O)Nc2ccc(N(C)c3ccnc(NC4CC4)n3)cc2)cc1 | -0.95 | -3.95 | 0.62
6 | Cc1cccc2nc(-c3ccc(-c4ccc(CN5CCN(CCO)CC5)cc4)s3)[nH]c12 | 10.6 | 8.8 | 7.69
7 | Cc1cnc(C(=O)Nc2cccc(-c3ccc(-c4nc5cc(F)ccc5[nH]4)cc3)c2)cn1 | 12.2 | 10 | 8.63
8 | Nc1nc2c(cnn2CCCCCCCP(=O)(O)O)c(=O)[nH]1 | -0.8 | 0.25 | -0.36
9 | CN1CC[C@@H](Oc2cc(NC(=O)Nc3ccccc3Br)ccc2Cl)C1 | 4.94 | 3.71 | 2.59
10 | CN1CCN(CCCN(Cc2cccc(-c3ccc(CNC4CCCC4)cc3)c2)C(=O)CCC2CCCC2)CC1 | 17.4 | 8.03 | 3.62
11 | Cc1cc2c(cc1C(F)(F)F)N(C(=O)Nc1cc(OCCN(C)C)cc(C(F)(F)F)c1)CC2 | -0.72 | -1.6 | -0.42
12 | COc1ccc2ncc(C#N)c(CCN3CCC(NCc4cnc5c(c4)OCCO5)CC3)c2n1 | 11.4 | 15.9 | 6.56
13 | COc1ccc2ncc(F)c(CCN3CC[C@@H](CNCc4cc5c(cn4)OCS5)C3)c2n1 | 2.66 | 1.69 | -0.48
14 | CC(C)(C)[C@@H](Nc1ccc(C#N)c2ccccc12)C(=O)NC1(Cc2ccc(O)c(Br)c2)CCCC1 | 2.05 | 3.09 | -0.09
15 | O=C(Nc1cccc(CN2CCCN(Cc3ccccc3)CC2)c1)c1ccc(-c2ccccc2)cc1 | 3 | 4.14 | -0.61
16 | COc1ccc(C(=O)Nc2ccc3nc(N4CCCCC4)cc(C)c3c2)cc1[N+](=O)[O-] | 2.05 | 3.3 | 2
17 | COc1ccc(S(=O)(=O)NC2CCN(c3ccc(C(F)(F)F)cc3NC(=O)OCC(C)C)CC2)cc1 | 0.36 | 1.75 | 2.43
18 | Cc1ncsc1CCN1C(=O)CC2(C1=O)C(=O)N(Cc1ccccc1)c1ccc(Cl)cc12 (stereo not drawn) | 1.9 | 2.58 | -1.17
19 | Cc1cc(N2CCCN(CC3CCCCC3)CC2)nc(Nc2ccc(Br)cc2)n1 | 1.81 | 6.86 | -2.12
20 | CCc1cc2c(=O)c(-c3nc(C)cs3)c(N)oc2c(CN2CCCCC2)c1O | 3.22 | 2.22 | 3.34
21 | COc1ccc2ncc(F)c(CCN3CC[C@H](NCc4cc5c(s4)CCCN5)[C@H](O)C3)c2n1 | 9.63 | 15.1 | 2.43
22 | COc1ccc2c(=O)c(-c3ccc(OC(F)(F)F)cc3)c(C)[nH]c2c1 | -0.72 | 1.76 | 1.81
23 | CCC(C)NCC(O)(c1ccc(Cl)cc1)c1ccc(Cl)cc1 (stereo not drawn) | -2.33 | -0.32 | -0.2
24 | CN(CCN(C)CC(O)c1ccc(Cl)c(Cl)c1)CC(O)c1ccc(Cl)c(Cl)c1 (stereo not drawn) | 11.5 | 9.66 | 9.87

Row | Structure (SMILES) | inhibition [1] [%] | inhibition [2] [%] | inhibition [3] [%]
25 | O=C(O)/C=C/c1cccc(F)c1F | 1.29 | 1.5 | 2.66
26 | C=C[C@]1(C)C[C@@H](OC(=O)c2n[nH]c3ccccc3c2=O)[C@]2(C)[C@H](C)CC[C@]3(CCC(=O)[C@H]32)[C@@H](C)[C@@H]1O | 5.34 | 0.28 | -0.71
27 | COc1ccc(CCNC(C)Cc2ccc(C(=O)Nc3ccc(CC(C)NCCc4cccc(Cl)c4)cc3)cc2)cc1 (stereo not drawn) | 3.92 | 13 | 0.32
28 | Cc1cc(-c2cccc3c(NC(=O)N4CCc5cc6nccc(N7CCN8CCC[C@H]8C7)c6cc54)cccc23)cc(C)n1 | 4.48 | 2.56 | 1.59
29 | COc1c(Br)cc(Br)cc1-c1ccc(CN2C3CCCC2CCC3)[nH]1 | 4.44 | 7.84 | 2.48
30 | CN(C)CCOc1ccc2nc(-c3cccc(OCc4ccccc4)c3)[nH]c2c1C#N | 2.41 | 1.25 | 1.74
31 | CC[C@H](C)CNC(=O)c1cncc(-c2ccc(CNC3Cc4ccccc4C3)cc2)c1 | 6.08 | 6.72 | 5.96
32 | NCc1ccc(CNCc2cccc(-c3cccc(-c4nc5ccccc5[nH]4)c3)c2)cc1 | 1.02 | -3.61 | 3.76
33 | Cc1cc(-c2ccc(CN3Cc4ccccc4C3)cc2)ccc1S(=O)(=O)NCCN1CCCC1 | 40.3 | 17.2 | 11
34 | CC(=O)Nc1cccc(C(=O)Nc2cccc(-c3csc(-c4nc5ccccc5[nH]4)c3)c2)c1 | 4.93 | 2.83 | 3.14
35 | NCCc1cccc(-c2cnc3[nH]cc(-c4ccc(C(=O)O)cc4)c3c2)c1 | 0.56 | 0.29 | 0.03
36 | COc1ccc(-n2ccnc2SCC(=O)Nc2cc(Cl)ccc2OC)c(OC)c1 | 2.64 | -0.3 | 4.9
37 | O=C(/C=C/c1ccc(F)cc1)NC1CCC(CCN2CCc3ccccc3CC2)CC1 (stereo not drawn) | 7.03 | 5.64 | 2.76
38 | COc1ccc(-c2ccc(CNC(=O)c3cccc(C#N)c3)c(F)c2)cc1CN1CCCN(C)CC1 | 0.77 | -4.93 | 0.55
39 | CC(C)(C)NC(=O)C(c1ccc(F)cc1)N(C(=O)c1ccc(CN2CCOCC2)o1)c1ccc(C2CCCCC2)cc1 (stereo not drawn) | 2.43 | 2.31 | 0.51
40 | CN(C)C(=O)c1ccc(CN(Cc2cccc(OC(C)(C)C)c2)Cc2ccc3c(c2)OCCO3)cc1 | 0.24 | -0.56 | 1
41 | Cn1cnc2c(SCc3ccc(OCc4ccccc4)cc3)ncnc21 | 2.71 | 4.19 | 6.37
42 | COc1ccc(NCc2cccc(-c3cccc(CNCCc4ccccc4)c3)c2)cc1 | 0 | 0.51 | -1.32
43 | Clc1ccc2c(N3CCCNCC3)ccnc2c1 | 1.53 | 1.07 | 4.48
44 | CCCCNC(=O)C1CCCN(C(=O)c2ccc(O)c(-c3ccc(Cl)c(Cl)c3)c2)C1 (stereo not drawn) | 1.28 | 1.16 | 0.69
45 | CCn1c(C2CCN(CCC3CCN(C(=O)/C=C/c4ccc(Cl)c(Cl)c4)CC3)CC2)nc2ccccc21 | 3.31 | 1.31 | 0.66
46 | COc1cc(OC)cc(C(=O)Nc2ccc(Nc3nc(C)cc(N(C)C)n3)cc2)c1 | 6.01 | 12.8 | 6.54
47 | Oc1ccc2c(CNC3CCCCC3)c(O)ccc2c1CNC1CCCCC1 | -0.71 | 0.24 | 0.34
48 | O=C(Nc1ccc(Cl)c(C(F)(F)F)c1)c1ccc(C(=O)Nc2ccc(Cl)c(C(F)(F)F)c2)cc1 | -2.43 | 1.08 | 0.39

Row | Structure (SMILES) | inhibition [1] [%] | inhibition [2] [%] | inhibition [3] [%]
49 | COc1ccc(Cl)cc1NC(=O)CN(C)C(=O)c1cnn(-c2ccccc2)n1 | 1.85 | -0.34 | 3.11
50 | Cc1cc(Nc2ccccc2)nc(NCCOc2ccccc2)n1 | 5.53 | 8.42 | 2.95
51 | O=C(Nc1ccc(C(=O)OCC(c2ccccc2)c2ccccc2)cc1)N[C@@H](Cc1ccc(O)cc1)C(=O)NC1CCN(Cc2ccc(O)cc2)C1 (stereo partly drawn) | -0.47 | -1.74 | -3.39
52 | CC(C)(C)NS(=O)(=O)c1cc(C(=O)N2CCC(CCN3CCC(O)(c4cccc(C(F)(F)F)c4)CC3)(c3cccc(F)c3)CC2)c(Cl)cc1F | 1.73 | 1.52 | -0.37
53 | CC(CCCCC(=O)Nc1ccc(CC(C)NCCc2cccc(Cl)c2)cc1)NCCc1cccc(Cl)c1 (stereo not drawn) | 0.84 | 2.45 | -1.1
54 | Cc1cccc2nc(-c3ccc(-c4ccc(CNCc5cnn(-c6ccccc6)n5)cc4)cc3)[nH]c12 | 1.08 | 1.39 | 1.19
55 | CC(C)c1ccc(NC(=O)c2cccc(CN3CCCN(Cc4cccc(C#N)c4)CC3)c2)cc1 | 6.55 | 6.93 | 3.39
56 | Oc1ccc(CCNc2nc(NCc3ccccc3-c3ccc(C(F)(F)F)cc3)nc(N3CCCNCC3)n2)cc1 | 4.27 | 2.99 | 2.83
57 | CCc1c(CCNCCCC(C)CCNCCc2ccc(OC)c(OC)c2CC)ccc(OC)c1OC (stereo not drawn) | 1.96 | 4.93 | 1.22
58 | CC1CN(Cc2csc(Nc3ccccc3)n2)CC(C)O1 (stereo not drawn) | -0.51 | 0.99 | 3.5
59 | Cc1ccc(-c2nc(NC(=O)Nc3ccc(C(F)(F)F)cc3)sc2C)cc1Cl | 5.17 | 1.68 | 1.54
60 | O=C(NCCN1CCC(c2ccncc2)CC1)c1ccc(Nc2nccc(Nc3ccc(Oc4ccccc4)cc3)n2)cc1 | -0.62 | -0.94 | -1.34
61 | CCCC1(NC[C@@H](O)[C@H](Cc2ccccc2)NC(=O)c2cc(NCC)cc(N3CCCCS3(=O)=O)c2)CCCCC1 | -0.81 | 0.97 | 4.36
62 | CC(=O)c1sc(Cc2nc3ccccc3s2)nc1C | 0.49 | 1.15 | -1.55
63 | Cc1cccc2nc(-c3ccc(-c4ccc(NC(=O)Nc5cccc(C#N)c5)cc4)s3)[nH]c12 | 9.25 | 6.92 | 8.07
64 | COc1cc(F)c2nccc([C@@H](O)CN3CCC(NCc4cc5c(cc4F)OCCO5)CC3)c2c1 | 1.5 | 0.69 | -2.93
65 | O=C(Cc1cccc(Cl)c1)Nc1cccc(-c2c[nH]c3nc(Nc4ccccc4)ncc23)c1 | 3.42 | -0.54 | 0.7
66 | COc1ccc(NC(=O)c2cc(NC(=O)C3(N)CC3)c(=O)n(Cc3ccc(C(N)=O)cc3)c2)cc1 | 0.5 | 3.44 | 2.12
67 | COc1ccc(CNC(=O)NC2CCN(c3ccnc(Nc4ccc(F)cc4)n3)C2)cc1 (stereo not drawn) | 7.84 | 5.37 | 7.65
68 | C[C@H](N[C@H]1CCCc2c1[nH]c1ccc(Br)cc21)c1ccccc1 | 2.46 | 0.78 | 0.74
69 | O=C(Nc1cccc(-c2nn3ccccc3c2-c2ccnc(Nc3cccc(F)c3)n2)c1)c1c(F)ccc(F)c1F | 6.01 | 9.13 | 5.56
70 | CC(C)Cn1ncc2c3c(N)nc(N)nc3ccc21 | 4.46 | 5.97 | 4.36
71 | CCN(CCNS(C)(=O)=O)c1ccc(N)c(C)c1 | 1.65 | 1.06 | 1.72
